The record followed here is PubChem BioAssay (Tox21).

Inconclusive results are not listed. Values without a mark were called inactive. Active and inactive are the calls of the source. Calls follow the shape of the dose curve; as a rule, active = well fitted activation curve with a large enough effect in the signal ratio in the repeat runs (not every such curve was filed as active); inconclusive = weak or mixed curves; inactive = flat fitted curve, though single readings scatter; the % refers to the signal ratio.
% is scaled to controls: 0 for no effect and ±100 for the full control effect.

The assay is described as follows: qHTS assay to identify small molecule agonists of the hypoxia (HIF-1) signaling pathway (AID 1224846). To be noted: HRE-bla ME-180 cells, beta-lactamase ratio, 17 h; series mostly up to 76.8 µM; activation: at the top concentration. From the text: U.S. Tox21 Program National Center for Advancing Translational Sciences [NCATS] NIH Chemical Genomics Center [NCGC] U.S. Environmental Protection Agency [EPA] National Institutes of Environmental Health Sciences [NIEHS] National Toxicology Program [NTP] U.S. Food and Drug Administration [FDA] Tox21 Assay Overview: Hypoxia-inducible factor-1 (HIF-1) is the major hypoxia-regulated transcription factor that controls cellular responses to low oxygen concentration. HIF-1 is composed of two subunits: hypoxia responsive HIF-1-alpha and constitutively expressed HIF-1-beta, which is also known as aryl hydrocarbon receptor nuclear translocator. During hypoxic conditions, HIF-1-alpha heterodimerizes with HIF-1-beta and translocates into the nucleus where the HIF-1 complex binds to the hypoxia-response element (HRE) and activates expression of target genes such as VEGF (vascular endothelial growth factor). The HIF-1 pathway is essential to normal growth and development, and is involved in the pathophysiology of cancer, inflammation, and ischemia. Using a beta-lactamase reporter-gene under control of the hypoxia response element, a cell-based assay [CellSensor(TM) HRE-bla ME-180 from Life Technologies, Carlsbad, CA] was used to measure hypoxia-induced signaling. Tox21 10K library compounds were measured for their ability to induce the reporter gene activity.
Tox21 Assay Protocol Summary: HRE-bla ME-180 cells were dispensed at 2,000 cells per well in 6 uL of assay medium containing 0.5% dialyzed FBS into black wall/clear-bottom 1536-well plates using a Multidrop Combi (Thermo Scientific, Waltham, MA) dispenser. After the assay plates were incubated at 37C and 5% CO2 for 5 hrs, 23 nL of compounds dissolved in DMSO, positive controls or DMSO only was transferred to each well of the assay plate using a Pintool station (Kalypsys, San Diego, CA). The assay plates were incubated at 37C and 5% CO2 for 17 hrs. One uL of LiveBLAzerTM B/G FRET substrate (CCF4-AM) (Life Technologies) was added to each well using a Flying Reagent Dispenser (Aurora Discovery, San Diego, CA).
On the technique in general: Quantitative high-throughput screening tests each substance at several concentrations.
`NC(=S)NC(N)=S`: the “activation” value is -0.878%.

Consider `C=CCn1c(=O)n(CC=C)c(=O)n(CC=C)c1=O`, for which the “activation” value was 0.504%.

`CC(C)Cn1cnc2c(N)nc3ccccc3c21`: the activation was 0.447% [at 15.8 µM].

As to `CC/C=C\CCCCCO`, the “activation” value was 0.0686%.

With `CCOC(=O)NNc1ccc(N(CC)CC(C)O)nn1` (stereo not given), the “activation” value was 0.0136% [at 35.5 µM].

With `C=Cc1ccccc1C=C`, the “activation” value was -0.255% [at 199 µM].

Consider `C[C@H]1NCc2cc(-c3ccc4c(=O)c(C(=O)O)cn(C5CC5)c4c3OC(F)F)ccc21`, for which the activation was 0.068% [at 15.8 µM].

Consider `CCN(CCN)c1cccc(C)c1`, for which the Potency entry was “inactive”.

On to `Cc1cccc(C(=O)O)c1O`, for which the “activation” value was -1.11% [at 35.5 µM].

With `CCCCN(CCCC)CC(O)c1cc(Cl)cc2c1-c1ccc(Cl)cc1/C2=C/c1ccc(Cl)cc1` (stereo not given), the “activation” value was 2.11% [at 35.5 µM].

Turning to `CC[C@H](C)COC(=O)/C=C/c1ccc(N=Cc2ccc(OC)cc2)cc1`, the “activation” value was 5.72%.

On to `CCO[Si](OCC)(OCC)OCC`, for which the “activation” value was -0.54%.

Regarding `CC(C)CCOC(=O)/C=C/c1ccccc1`, the “activation” value was 0.256%.

Regarding `CCCCCCCCCCOC(=O)c1ccccc1C(=O)OCCCCCCCC`, the “activation” value was 1.19%.

For the compound `COc1c(C)c2c(c(O)c1C/C=C(\C)CCC(=O)OCCN1CCOCC1)C(=O)OC2`, the “activation” value was 0.282% [at 35.5 µM].

Regarding `Cc1cc(-c2ccc(N=Nc3cc(S(=O)(=O)O)c4ccccc4c3N)c(C)c2)ccc1N=Nc1cc(S(=O)(=O)O)c2ccccc2c1N`, the “activation” value was 0.386%.

With `CCCCCCCC/C=C\CCCCCCCCN`, the “activation” value was 4.07% [at 35.5 µM].

With `Oc1cc(Cl)cc(Cl)c1Cl`, the “activation” value is 1.95%.

For the compound `CC(C(=O)O)c1ccc2c(c1)[nH]c1ccc(Cl)cc12` (stereo not given), the “activation” value is -0.56% [at 35.5 µM].

As to `S=c1nccc[nH]1`, the “activation” value is -0.195%.

Take `Cc1ccc(O)c(O)c1`: the “activation” value is 0.565%.

`OC[C@H]1O[C@H](O[C@H]2O[C@H](CO)[C@@H](O)[C@H](O)[C@H]2O)[C@H](O)[C@@H](O)[C@@H]1O`: the “activation” value is 1.07%.

As to `S=C([S-])NCCNC(=S)[S-].S=C([S-])NCCNC(=S)[S-].[Mn+2].[Zn+2]`, the “activation” value was 1.07% [at 35.5 µM].

Take `Cc1cccc(C)c1NC(=O)c1ccc(N)cc1`: the “activation” value was -0.88% [at 35.5 µM].

Take `c1cnccn1`: the “activation” value is -0.336%.

As to `CCC(=O)C(=O)CC`, the “activation” value is -0.954%.

`CCC(C)[O-].CCC(C)[O-].CCOC(=O)/C=C(/C)[O-].[Al+3]`: the “activation” value is -0.26%.

In the case of `C#C[C@]1(O)CC[C@H]2[C@@H]3[C@H](C)CC4=C(CCC(=O)C4)[C@H]3CC[C@@]21C`, the “activation” value is 1.25% [at 35.5 µM].

Turning to `Cc1c(N)cccc1C(F)(F)F`, the “activation” value was -0.821% [at 35.5 µM].

In the case of `CCCCOC(=O)CC`, the “activation” value is -0.671%.

In the case of `O=C(O)c1ccc2cc(C(=O)O)ccc2c1`, the “activation” value was -2.02%.

For the compound `Nc1nc(N)nc(-c2cc(Cl)ccc2Cl)n1`, the “activation” value is 0.521% [at 35.5 µM].

Consider `OC1CCC(C2CCCCC2)CC1` (stereo not given), for which the “activation” value was -1.3%.

Regarding `CC[N+](CC)(CC)CCOc1ccc(/C=C/c2ccccc2)cc1`, the “activation” value is 1.81% [at 35.5 µM].

Turning to `Nc1ccc(Oc2ccc(Cl)cc2)cc1`, the “activation” value was 3.12%.

As for `CCCCC(CC)COC(=O)CCCCC(=O)OCc1ccccc1` (stereo not given), the “activation” value was 0.649%.

With `O=C(Oc1ccccc1)Oc1ccccc1`, the “activation” value was 0.0807%.

`O=C(O)Cc1ccccc1Nc1c(Cl)cccc1Cl`: the “activation” value is 6.55%.

Consider `CN(C)Cc1cc(C(C)(C)C)c(O)c(C(C)(C)C)c1`, for which the “activation” value is -0.289%.

As for `CC(C)(C)NSc1nc2ccccc2s1`, the “activation” value is 0.203%.
